# Test results published in PubChem BioAssay AID504433 (National Center for Advancing Translational Sciences (NCATS), 2011).
# Several values for one entry are separate records, joined by “and”; a condition that tells them apart may be missing. Equal values may be shown once. Results filed as inconclusive are left out. Where a call stands in place of a potency, no number is given. Activity calls are given as the source filed them. The call rests on the fitted dose curve; in most records, active means well fitted inhibition curve with a large enough effect; inconclusive means small, poorly fitted or top-dose-only effect; inactive means flat fitted curve, though single readings scatter.
# Assay: Secondary Assay for lipid storage modulators: Cytotoxcity for probe SAR round 2
# Details: Drosophila S3 cells viability, CellTiter-Glo ATP luminescence, 24 h; series mostly up to 46.1 µM
# Description: NIH Molecular Libraries Probe Production Centers Network [MLPCN] NIH Chemical Genomics Center [NCGC] MLPCN Grant: 1 R03 MH085686-01 Assay Submitter (PI): Beller, Mathias; Max-Planck-Institut fur Biophysikalische Chemie, Germany. NCGC Assay Overview: Storing lipids as a reservoir for energy or the anabolism of elementary metabolites is a common feature of probably all cells and is conserved from bacteria to humans. The universal cellular lipid storage organelle is the so-called lipid storage droplet (LD). Although ubiquitous, LDs share a simple structure composed of a hydrophobic core that harbors the storage lipids, which is shielded by a droplet-specific phospholipid monolayer to which proteins are attached. The current model of LD biogenesis involves an incorporation of the lipid core into the membrane leaflets of the endoplasmic reticulum (ER) followed by a subsequent budding-like maturation of a LD, which ultimately pinches off. Once released, LD volume can increase by localized lipogenesis or fusion of existing droplet. Storage lipids are re-mobilized enzymatically by lipase activity. Lipase regulation in the adipocyte is heavily studied and involves multiple components including catecholamine signaling, the LD-associated proteins Perilipin and comparative gene identification (CGI-58) and at least two lipases named hormone sensitive lipase (HSL) and adipocyte triglyceride lipase (ATGL). LD regulation outside of the adipocyte is poorly understood and only few components are known. However, there is an urgent need to learn more about ectopic fat depots as mislocalized storage of lipids, for example in the liver or muscle, is an eminent health problem associated with insulin resistance or the metabolic syndrome. We developed a laser-scanning cytometer assay to enable 1,536-well screening and combined the results of the small molecules screen with an RNAi database based on lipid storage. The compound was tested here for cytotoxcity using CellTiter-Glo.
# Assay Protocol Summary: Cytotoxcity assay was performed with embryonic Drosophila S3 cells (Bloomington Drosophila Genomics Resource Center [DGRC]). We dispensed 4 uL of cells at 1.25 x 10^6 cells/mL into Greiner solid white 1,536-well plates with a bottle-valve solenoid-based dispenser (Aurora) to obtain 5,000 cells/well. A total of 23 nL of compound solution of different concentrations were transferred to the assay plates using a Kalypsys pin tool equipped with a 1,536-pin array containing 10-nL slotted pins (FP1S10, 0.457-mm diameter, 50.8 mm long; V&P Scientific). One microliter of oleic acid (400 uM) was added, and the plate was lidded with stainless steel rubber gasket lined lids containing pinholes. After 24 hrs of incubation at 24 degrees Celsius and 95% humidity, 4 uL of CellTiter-Glo (Promega) was added to the wells. Luminescence was detected on the Perkin Elmer ViewLux.
row,Structure (SMILES),Potency
1,CCNC(=O)C1CCN(C(=O)C(C)(C)NC(=O)Nc2ccccc2Cl)CC1,inactive
2,CCOC(=O)C1CCN(C(=O)C(C)(C)NC(=O)Nc2ccc(CN3CCOCC3)cc2)CC1,inactive
3,CCOC(=O)C1CCN(C(=O)C(C)(C)NC(=O)Nc2ccc(F)c(F)c2)CC1,inactive
4,CCOC(=O)C1CCN(C(=O)C(C)(C)NC(=O)Nc2cccc(OC)c2)CC1,inactive
5,O=C(NC1CCCc2c1cnn2-c1ccc(F)cc1F)c1ccccn1 (configuration not stated),7.05 µM (active) and 11.2 µM (active)
6,CCOC(=O)C1CCN(C(=O)C(C)(C)NC(=O)Nc2ccc(OC)c(Cl)c2)CC1,inactive
7,CCOC(=O)C1CCN(C(=O)C(C)(C)NC(=O)Nc2cccc(-c3csc(C)n3)c2)CC1,inactive
8,O=C(N[C@H]1CCCc2c1cnn2-c1ccc(F)cc1F)c1ccccn1,inactive
9,O=C(NC1CCCc2c1cnn2-c1ccc(F)cc1F)c1ccccc1 (configuration not stated),4.99 µM (active)
10,CCOC(=O)C1CCN(C(=O)C(C)(C)NC(=O)Nc2ccc3c(c2)CCC3)CC1,inactive
11,CCOC(=O)C1CCN(C(=O)C(C)(C)NC(=O)Nc2cccc(C(=O)OC)c2)CC1,inactive
12,CCOC(=O)C1CCN(C(=O)C(C)(C)NC(=O)Nc2ccc3ccccc3c2)CC1,inactive
13,CC(C)(NC(=O)Nc1ccccc1Cl)C(=O)N1CCC(C(=O)O)CC1,inactive
14,CCOC(=O)C1CCN(C(=O)C(C)(C)NC(=O)Nc2ccc(C#N)cc2)CC1,inactive
15,CCOC(=O)C1CCN(C(=O)C(C)(C)NC(=O)Nc2ccc(N)cc2)CC1,inactive
16,CCN(CC)C(=O)C1CCN(C(=O)C(C)(C)NC(=O)Nc2ccccc2Cl)CC1,inactive
17,O=C(NC1CCCc2c1cnn2-c1ccc(F)cc1F)c1cccs1 (configuration not stated),5.6 µM (active)
18,CCOC(=O)C1CCN(C(=O)C(C)(C)NC(=O)Nc2ccc(Cl)cc2Cl)CC1,inactive
19,CCOC(=O)C1CCN(C(=O)C(C)(C)NC(=O)Nc2ccc(N(C)C)cc2)CC1,inactive
20,CCOC(=O)C1CCN(C(=O)C(C)(C)NC(=O)Nc2ccccc2Cl)CC1,inactive
21,CC(C)(C)OC(=O)NCCOCCOCCOc1ccc(-n2ncc3c2CCCC3NC(=O)c2ccccn2)cc1 (configuration not stated),3.15 µM (active)
22,CC(C)(C)OC(=O)NCCOCCOCCOc1cccc(-n2ncc3c2CCCC3NC(=O)c2ccccn2)c1 (configuration not stated),5.6 µM (active)
